Sampled rows, rich in hits. Any-hit rate of the full collection: about 8.7%.
Sfp PPTase inh: qHTS Assay for Inhibitors of Bacillus subtilis Sfp phosphopantetheinyl transferase (PPTase). 4'-phosphopantetheinyl transferase ffp (Bacillus subtilis), Q9F4F7. Biochemical Sfp PPTase activity, qHTS. Potency, µM, for the others: largest response in the series, negative = inhibition, most hits filed as inhibitors. hit rate 3.5% among 310,000. AID 1490, 2009;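 further: the enzyme is Sfp with the accession as filed and its product quenches rhodamine fluorescence; 0% = enzyme reaction without inhibitor and -100% = no enzyme wells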
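With Hepes-Na pH 7.6 buffer containing 10 mM MgCl2, Sfp (15 nM) modified BHQ-2-YbbR (12.5 uM) using rhodamine-CoA (5 uM). Two reads 30 minutes apart at 525/598 nm yielded each well's rate.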
BAZ2B inh: qHTS Assay for Inhibitors of BAZ2B; Bromodomain adjacent to zinc finger domain protein 2B (Homo sapiens), Q9UIF8; hit rate 4.4% among 360,000; Potency, µM (highest dose often 114 µM), for the others: at the highest dose activity change, negative = inhibition, usual class: inhibitors; AlphaScreen BAZ2B-H3K14Ac peptide displacement; further: on the % scale 0 is the no-effect control and ±100 the full control effect; nearly all actives have a fitted effect of over 60% in size
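Complex of BAZ2B and biotin-H3K14Ac (50 nM apiece) forms over 30 min at RT, then faces library compounds up to 110 uM for another 30 min; AlphaScreen beads added, 20 min dark incubation, luminescence read.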
HP1b chromo inh: HTS for Inhibitors of HP1-beta Chromodomain Interactions with Methylated Histone Tails | hit rate 0.56% among 390,000 | AID 540317, 2011 | Potency, µM (titrated, usually from 114 µM), for the others: top-dose activity change, negative = inhibition, hits mostly inhibitors | Chromobox protein homolog 1 (Homo sapiens), P83916 | AlphaScreen HP1-beta / biotin-H3K9me3 peptide binding; further: nearly all actives have a fitted effect of over 70% in size
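HP1-beta protein (50 nM final) preincubated 30 min at room temperature with biotinylated H3(1-18)K9me3 peptide (50 nM) in PBS pH 7.4, 0.01% Tween-20, then compound added for 30 min. AlphaScreen streptavidin donor/nickel chelate acceptor beads (10 ug/mL final), 30 min dark, luminescence read.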
12-LOX inh: Primary qHTS assay for inhibitors of human arachidonate 12S-lipoxygenase (ALOX12): Round 2; Polyunsaturated fatty acid lipoxygenase ALOX12 (Homo sapiens), P18054; purified 12hLO, xylenol orange hydroperoxide absorbance; Potency, µM (top dose mostly 108 µM), without a hit: at the top dose activity change, negative = inhibition, most hits filed as inhibitors; hit rate 1.1% among 580,000; AID 1671190, 2021; further: on the % scale 0 is the no-effect control and ±100 the full control effect
Target sequence (P18054 whole entry, looked up): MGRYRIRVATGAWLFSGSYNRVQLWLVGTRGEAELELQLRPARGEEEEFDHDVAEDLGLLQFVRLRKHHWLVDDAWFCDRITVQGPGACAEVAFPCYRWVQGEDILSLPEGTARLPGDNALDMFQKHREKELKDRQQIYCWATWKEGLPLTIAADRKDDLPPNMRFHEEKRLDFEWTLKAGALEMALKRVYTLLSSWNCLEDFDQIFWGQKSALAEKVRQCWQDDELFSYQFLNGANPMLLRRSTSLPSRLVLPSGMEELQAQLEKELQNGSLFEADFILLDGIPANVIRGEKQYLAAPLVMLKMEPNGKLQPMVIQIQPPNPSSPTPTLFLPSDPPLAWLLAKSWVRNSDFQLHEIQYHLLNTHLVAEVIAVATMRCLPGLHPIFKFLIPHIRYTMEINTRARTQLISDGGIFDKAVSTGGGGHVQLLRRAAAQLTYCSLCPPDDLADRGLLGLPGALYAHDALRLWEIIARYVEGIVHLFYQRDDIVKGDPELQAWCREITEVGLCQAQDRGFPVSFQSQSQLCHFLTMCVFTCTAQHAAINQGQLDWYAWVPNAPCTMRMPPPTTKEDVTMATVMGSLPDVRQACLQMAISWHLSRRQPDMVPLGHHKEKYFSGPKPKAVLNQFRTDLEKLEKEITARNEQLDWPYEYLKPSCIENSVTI
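Purified human 12hLO (150 nM final) in 25 mM Hepes, 0.01% Triton X-100, pH 7.0 was preincubated 15 min at room temperature with compound. Then 40 uM arachidonic acid was added, 30 min. Hydroperoxide was read by Fe-XO absorbance ratio 573/405 nm.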
G9a block: qHTS Assay for Inhibitors of Histone Lysine Methyltransferase G9a; hit rate 8.8% among 350,000; Potency, µM (series often up to 102 µM), for the others: at the top dose activity, negative = inhibition, hits mostly inhibitors; Histone-lysine N-methyltransferase EHMT2 (Homo sapiens), Q96KQ7; G9a H3K9 monomethylation, AlphaScreen, 2 h; further: on the % scale 0 is the no-effect control and ±100 the full control effect; nearly all actives have a fitted effect of over 75% in size
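Chemiluminescent proximity detection of H3K9 monomethylation, read after 10 min bead incubation in the dark. Reaction: 20 nM G9a, 500 nM biotin-H3K9 peptide, 20 uM SAM cofactor, 2 h, room temperature, following 15 min enzyme-compound preincubation.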
JMJD2A Tudor: qHTS Assay for Inhibitors of JMJD2A-Tudor Domain | Lysine-specific demethylase 4A (Homo sapiens), O75164 | hit rate 4.4% among 390,000 | AlphaScreen JMJD2A-Tudor / H3K4me3 peptide binding | AID 504339, 2011 | Potency, µM (highest dose often 114 µM), for the others: at the highest dose activity change, negative = inhibition, usual class: inhibitors; further: on the % scale 0 is the no-effect control and ±100 the full control effect; nearly all actives have a fitted effect of over 50% in size
The depositor's hits bear a star; ? = inconclusive; . = not tested or not shown; [ ] = remark or other dose. The call rests on the fitted dose curve; in most records, active means well fitted curve in the direction sought with a large enough effect; inconclusive means small, poorly fitted or top-dose-only effect, or another doubt; inactive means no such curve, though single readings can be large; an effect the other way counts as inactive or inconclusive. Potency means the concentration at half of the fitted maximal effect.

SMILES	Sfp PPTase inh	BAZ2B inh	HP1b chromo inh	12-LOX inh	G9a block	JMJD2A Tudor
CCc1c(C)sc(NC(=O)c2ccccc2[N+](=O)[O-])c1C(N)=O	-21%	-6%	15%	-17%	45µM*	-6%
COCCCNCCOCCOc1ccc(C)cc1Br	?	?	19%	?	?	50µM*
COC(=O)/C(C#N)=C/c1c(N2CCN(c3ccc(OC)cc3)CC2)nc2c(C)cccn2c1=O	-1%	?	?	-2%	?	11µM*
Cc1cccc(NC(=O)Cn2c(O)c(N=NC(=O)c3ccncc3)c3ccccc32)c1	9%	?	26%	-7%	-10%	4%
CC(C)(Cc1ccc2ccccc2c1)NC[C@@H](O)COc1cccc(Cl)c1C#N	.	.	.	-23%[57.4 µM]	.	.
Cc1cc(/C=C2/C(=O)NN(c3ccccc3)C2=O)c(C)n1-c1ccc(O)cc1	4%	-6%	?	-23%	-8%[59 µM]	-21%
CN(C)CCCn1c(=S)[nH]c2sc3c(c2c1=O)CCCC3	79µM*	?	?	14µM*	7.9µM*	22µM*
O=C(CCS(=O)CCC(=O)NCc1ccccc1)NCc1ccccc1	13%	-38%	40%	28%	50µM*	-4%
CCCNC(=O)C1C(c2cccc(NC(=O)c3ccc(C)cc3)c2)OC(=O)N1Cc1ccc(C)cc1 (stereo unspecified)	.	.	.	4%	.	.
CCS(=O)(=O)NCc1ccc2c(c1)cc(C)n2C	-4%	-35%	8%	4%	-16%[59 µM]	-35%
Cc1ccc(C2C(C#N)=C(N)N(c3cccnc3)C3=C2C(=O)CCC3)c(C)c1 (stereo unspecified)	6%	-9%	41%	1%	.	-13%
CCCOc1ccc(-c2c(=O)n(O)c3ccccc3[n+]2[O-])cc1	-21%	?	-18%	?	9%[0.501 µM]	56µM*
CC1CN(c2oc(COc3ccc(Cl)cc3Cl)nc2C#N)CC(C)O1 (stereo unspecified)	8%	35µM*	-49%	0%	?	?
CCc1ccc(-c2nc(SCC(=O)NC3CC3)n[nH]2)cc1	.	11%	2%	-11%	45µM*	-6%
C/C(=C\C(=S)Nc1ccccc1)Nc1ccc2ccccc2c1	?	25µM*	?	?	-49%[59 µM]	79µM*
CCNC(=S)NNC(=O)c1ccccc1	.	.	.	50%	.	.
CCc1ccc(NC(=O)N2c3ccccc3Sc3ccccc32)cc1	.	4%	30%	-59%	5%[59 µM]	3%
Cc1onc(-c2ccccc2Cl)c1C(=O)Nc1ccc(-n2nncc2C(C)(C)C)cc1	1%	-3%	11%	14%	-50%	-14%
COc1ccccc1CCNC(=O)c1sc(NCc2ccccc2)nc1C	.	.	.	-1%	.	.
O=C(OC(C(=O)N1CCOCC1)c1ccccc1)c1n[nH]c(=O)c2ccccc12 (stereo unspecified)	.	.	.	5%	.	.
Cc1sc(NC(=O)C2CCCCC2C(=O)O)c(C(N)=O)c1-c1ccc(C(C)(C)C)cc1 (stereo unspecified)	79µM*	?	-31%	-7%	.	-19%
CN1C(=O)/C(=C2\SC(=S)N(CCCCCC(=O)O)C2=O)c2ccccc21	18%	-21%	40µM*	-3%	-27%	?
CCOc1ccc(C2CC(c3ccccc3C)n3nc(N)nc3N2)cc1 (stereo unspecified)	15%	-12%	-9%	17%[57.4 µM]	?	20µM*
COc1ccc(C(=O)Nc2nc3nc(-c4ccccc4)cc(=O)n3[nH]2)cc1	15%	12%	37%	-2%	?	-13%
O=C(NCc1nnc(SCC(=O)N2CCCC2)o1)c1ccc(F)cc1	20%	14%	32%	-1%	110%	-14%
SMILES	Sfp PPTase inh	BAZ2B inh	HP1b chromo inh	12-LOX inh	G9a block	JMJD2A Tudor
CN(C)c1ncnc2c1NC1=C(S2)C(=NCCCC(=O)O)CC(C)(C)C1	22µM*	?	30%	161%	?	-18%
COc1c(CNC2CCN(Cc3ccccc3)CC2)c(C)nn1C	.	.	.	3%	.	.
COc1ccc(N2CCN(C(=O)COC(=O)c3ccc(CSC)o3)CC2)cc1	.	?	-8%	-26%	16µM*	-36%
CCCOc1cccc(C(=O)Nc2scc(-c3ccc(OC)c(OC)c3)c2C(=O)OC)c1	.	.	.	30%	.	.
CC(C)CNC(=O)N1CC[C@H]2C(=O)NCCCCCCN(Cc3ccncc3)[C@@H]2C1	.	.	.	42%	.	.
Nc1[nH]nc2nc3ccccc3nc12	9%	.	.	0%	.	.
CCc1cccc(CC)c1NC(=O)CSc1nc2ccc(N3C(=O)C4C(C3=O)[C@H]3C=C[C@@H]4C3)cc2s1 (stereo partly specified)	-5%	-35%	-15%	?	1.4µM*	-19%
CCOc1ccc(NC(=O)Cn2nnc(-c3ccc(C(N)=O)cc3)n2)cc1S(=O)(=O)N1CCCC1	.	-7%	6%	-7%	79µM*	-23%
O=[N+]([O-])c1cc([N+](=O)[O-])c(Oc2c(F)cc(F)cc2F)cc1NN1CCCCC1	-25%	?	?	-9%	50µM*	?
Cc1cc(C)nc(SCC(=O)N/N=C/c2cccn2-c2ccc(O)cc2)n1	-2%	?	-26%	-20%	40µM*	?
O=C(NCCN1CCC(n2c(=O)[nH]c3ccccc32)CC1)c1c(F)cccc1F	.	.	.	-13%	.	.
COc1ccccc1Nc1cc2cc(Br)ccc2c(=O)[nH]1	.	.	12%	8.9µM*	.	?
Cc1ccsc1C(=O)NC1CCN(C(=O)N2CC3CC(C2)[C@H]2CCCC(=O)N2C3)CC1 (stereo partly specified)	.	.	.	24%	.	.
O=C(CSc1n[nH]c(=O)n1C1CC1)N1N=C(c2ccc(Cl)cc2)CC1c1ccco1 (stereo unspecified)	4%	-34%	2%	?	-3%[12.7 µM]	-34%
CCCCNc1c(-c2ccc(SC(C)CC)cc2)nc2cnccn12 (stereo unspecified)	.	.	24%	.	.	56µM*
CC(C)c1ccccc1OCCNC(=O)c1cccnc1	12%	-10%	35%	4%	-20%	-5%
O=C(/C=C/c1cccs1)c1ccc2ccccc2c1	.	.	.	24%	.	.
CN(C)c1ccc(C(O)c2cc3ccccc3s2)cc1 (stereo unspecified)	.	.	?	?	.	32µM*

From PubChem BioAssay
